From PubChem BioAssay
The source made the active and inactive calls. Rule as the data show it: active = inhibition above about 31%; inactive = the rest.

Test: reversal of MRP1-mediated doxorubicin resistance, pilot screen, H69AR cells, doxorubicin co-treatment (AID 601)
Details: H69AR cells, CellTiter-Glo, 72 h; compound alone cytotoxicity; at 10 µM

With CCC(c1nnc(SCC(=O)NCC2CCCO2)n1Cc1ccccc1)N(C)C (configuration not stated) as the compound, how does the viability read?
Its viability is 89.2%.

For Cc1ccc(N2CC(C)Cn3c2nc2c3c(=O)n(CC(=O)OCc3ccccc3)c(=O)n2C)cc1C (configuration not stated), which viability is on record?
The viability was 93.8%.

For CCNC(=O)c1ccc(NS(=O)(=O)c2ccccc2)cc1, which viability is on record?
Its viability is 90.5%.

With CCOc1ccc(-c2nc(C#N)c(N3CCCCCC3)o2)cc1 as the compound, how does the viability read?
The viability was 94.7%.

For Cc1ccc(NS(=O)(=O)c2cn(C)cn2)cc1, which viability is on record?
Its viability is 92.7%.

For Fc1ccccc1-c1nc(-c2ccccc2)no1, which viability is on record?
The viability was 111%.

Which viability does the source give for CCOC(=O)C1=C(C)NC(C)=C(C(=O)OCC)C1c1cc(N)ccc1OC(F)F here?
The viability was 111%.

With COc1ccccc1C1/C(=C(\O)c2c(C)nc3c(C)cccn23)C(=O)C(=O)N1CCCN(C)C (configuration not stated) as the compound, how does the viability read?
Its viability is 102%.

For CCOC(=O)C1CCCN(Cc2nc(N)nc(Nc3ccc(C)cc3)n2)C1 (configuration not stated), which viability is on record?
The viability was 87.4%.

Which viability does the source give for ON1C2CCCCC2N(O)C1c1c(F)c(F)c(F)c(F)c1F (configuration not stated) here?
Its viability is 92.8%.

For CCOc1ccc(CN2C(=O)c3ccccc3C2C(=O)NCc2cccnc2)cc1 (configuration not stated), which viability is on record?
Its viability is 98.8%.

With CCOc1ccccc1NC(=O)CN(c1ccc(C)cc1)S(=O)(=O)c1c(C)noc1C as the compound, how does the viability read?
Its viability is 81%.

With CCCOc1ccc([C@@H]2C3CN(C(=O)OCC)CC=C3C(C#N)=C(N)C2(C#N)C#N)cc1OC (some centres not stated) as the compound, how does the viability read?
The viability was 63.4%.

Which viability does the source give for COc1ccc(C2=NOC(C(=O)NCc3ccc(F)cc3)C2)cc1OC (configuration not stated) here?
The viability was 29.3%.

For COc1cc(C2CC(=O)NC3=C2C(=O)CC(C)(C)C3)ccc1O (configuration not stated), which viability is on record?
Its viability is 109%.

With CCOc1ccc2[nH]c(=O)c(CN(Cc3nnnn3CCc3ccccc3)CC3CCCO3)cc2c1 (configuration not stated) as the compound, how does the viability read?
Its viability is 78.7%.

Which viability does the source give for Cc1cc(C)c2cc3c(ccn3C3OC[C@H](O)[C@H](O)[C@H]3O)cc2n1 (some centres not stated) here?
The viability was 97.4%.

For N[C@@H](Cc1ccccc1)c1nnc2sc(SCc3ccccc3)nn12, which viability is on record?
Its viability is 87.9%.

With CCC(C)NC(=O)C1(C)CCC(=O)N1Cc1ccccc1OC (configuration not stated) as the compound, how does the viability read?
Its viability is 95.3%.

Which viability does the source give for Cc1cc(Nc2ccc(C(=O)O)cc2)n2nc(C)nc2n1 here?
The viability was 109%.

Test: 384-well plate pilot, post-Golgi transport modulator project, inhibition of yeast transport mutant growth (AID 636)
Details: absorbance 615 nm, about 18 h, stronger effect = higher value

With CC(=O)Nc1ccc(S(=O)(=O)N2CCN(C(C)CCc3ccccc3)CC2)cc1 (configuration not stated) as the compound, how does the inhibition read?
Its inhibition is -4.8% (inactive).

Which inhibition does the source give for COc1ccc(NC(=O)Nc2cc(C)ccc2OC)cc1 here?
Its inhibition is 1.18% (inactive).

Which inhibition does the source give for O=C(CNS(=O)(=O)c1ccc(Br)s1)N1CCCC1 here?
The inhibition was -2.11% (inactive).

Which inhibition does the source give for Cn1c(=N)n(CC(=O)O)c2ccccc21 here?
Its inhibition is -5.97% (inactive).

For CC(C)(C)Nc1nc(OCC(F)(F)F)nc(OCC(F)(F)F)n1, which inhibition is on record?
Its inhibition is -5.26% (inactive).

Which inhibition does the source give for COc1cc(CC(=O)Nc2ncc(C)s2)cc(OC)c1OC here?
Its inhibition is -3.2% (inactive).

With Cc1ccc(NC2=NC3(CCCCC3)N=C(N)N2)c(C)c1 as the compound, how does the inhibition read?
The inhibition was 2.16% (inactive).

For C=CCSc1nnc(-c2ccccc2NC(C)=O)c(=O)[nH]1, which inhibition is on record?
Its inhibition is -3.03% (inactive).

Which inhibition does the source give for CC1CCN(CCCNC(=O)c2cn(C)c3ccc(S(=O)(=O)N4CCCC4)cc3c2=O)CC1 here?
Its inhibition is -6.76% (inactive).

Which inhibition does the source give for C=CCOc1ccc(/C(O)=C2\C(=O)C(=O)N(CCOC)C2c2cccnc2)cc1 (configuration not stated) here?
The inhibition was -6.89% (inactive).

With Cc1cccc(C(=O)N2CCC(n3nnc4cc(F)ccc43)CC2)c1 as the compound, how does the inhibition read?
Its inhibition is -3.21% (inactive).

With CC(C)Oc1ccc(N2CC(C(=O)Nc3ccccc3F)CC2=O)cc1 (configuration not stated) as the compound, how does the inhibition read?
The inhibition was -1.17% (inactive).

Which inhibition does the source give for O=C(CSc1ncc(-c2ccc(F)cc2)[nH]1)N1CCCCC1 here?
Its inhibition is -2.95% (inactive).

With CCCNC(=O)Nc1ccccc1C(=O)Nc1ccc(OC)cc1 as the compound, how does the inhibition read?
The inhibition was -4.46% (inactive).

Which inhibition does the source give for COc1ccccc1OCC(=O)NCC1CCCCC1 here?
The inhibition was -3.29% (inactive).

For Cc1ccccc1NC(=O)CSc1nc(N)c(C#N)c(-c2cccs2)c1C#N, which inhibition is on record?
Its inhibition is -9.32% (inactive).

Which inhibition does the source give for c1ccc(CCc2nc(-c3cccnc3)no2)cc1 here?
The inhibition was -4.27% (inactive).

For COc1cc(NC2=CC(=O)CC(C)(C)C2)cc(OC)c1, which inhibition is on record?
Its inhibition is 0.26% (inactive).

With Cc1ccccc1CN1CCN(CC(=O)NCc2ccccc2)C1=O as the compound, how does the inhibition read?
Its inhibition is -5.32% (inactive).

With CCOC(=O)c1nnc(-c2ccccc2)o1 as the compound, how does the inhibition read?
The inhibition was -1.56% (inactive).

With CCC(c1nnc(SCC(=O)NCC2CCCO2)n1Cc1ccccc1)N(C)C (configuration not stated) as the compound, how does the inhibition read?
Its inhibition is -7.47% (inactive).

With Cc1ccc(N2CC(C)Cn3c2nc2c3c(=O)n(CC(=O)OCc3ccccc3)c(=O)n2C)cc1C (configuration not stated) as the compound, how does the inhibition read?
Its inhibition is -4.32% (inactive).

For CCNC(=O)c1ccc(NS(=O)(=O)c2ccccc2)cc1, which inhibition is on record?
The inhibition was 0% (inactive).

Which inhibition does the source give for CCOc1ccc(-c2nc(C#N)c(N3CCCCCC3)o2)cc1 here?
The inhibition was 0.64% (inactive).

Which inhibition does the source give for Cc1ccc(NS(=O)(=O)c2cn(C)cn2)cc1 here?
Its inhibition is -2.63% (inactive).

With Fc1ccccc1-c1nc(-c2ccccc2)no1 as the compound, how does the inhibition read?
Its inhibition is 1.05% (inactive).

For CCOC(=O)C1=C(C)NC(C)=C(C(=O)OCC)C1c1cc(N)ccc1OC(F)F, which inhibition is on record?
Its inhibition is 0.91% (inactive).
